Experimental data from PubChem BioAssay (NCI).
This is part of a sample that, as a whole, favours compounds with a hit. Of some 83,000 tested, about 20% had one in any assay.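 Results are percent growth after 48 hours of single-concentration exposure. 100 means growth as in untreated cells, lower positive values show inhibition; negative values down to -100 show cell death.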 Unmarked numbers belong to inactive results. Activity calls are given as the source filed them. Rule for the calls: active = growth percent below 10; inactive = the rest.

Key:
Test in all cases: NCI-60 one-dose screen, 48 h (100 = growth as untreated, 0 = no growth, -100 = all killed)
Details in all cases: 10 µM unless noted
NCI-H23 lung = test system: NCI-H23 lung
NCI-H226 lung = test system: NCI-H226 lung
NCI-H322M lung = test system: NCI-H322M lung
HOP-62 NSCLC = test system: HOP-62 NSCLC
NCI-H460 lung = test system: NCI-H460 lung
HOP-92 NSCLC = test system: HOP-92 NSCLC
A549/ATCC NSCLC = test system: A549/ATCC NSCLC
786-0 renal = test system: 786-0 renal
COLO 205 colon = test system: COLO 205 colon
K-562 leukemia = test system: K-562 leukemia
MALME-3M melanoma = test system: MALME-3M melanoma
MDA-MB-231 breast = test system: MDA-MB-231 breast
RXF 393 renal = test system: RXF 393 renal
SF-295 CNS = test system: SF-295 CNS
SF-539 CNS = test system: SF-539 CNS
UACC-257 melanoma = test system: UACC-257 melanoma
M14 melanoma = test system: M14 melanoma
DU-145 prostate = test system: DU-145 prostate
SF-268 CNS = test system: SF-268 CNS
NCI-H522 lung = test system: NCI-H522 lung

| SMILES | growth (NCI-H23 lung) | growth (NCI-H226 lung) | growth (NCI-H322M lung) | growth (HOP-62 NSCLC) | growth (NCI-H460 lung) | growth (HOP-92 NSCLC) | growth (A549/ATCC NSCLC) | growth (786-0 renal) | growth (COLO 205 colon) | growth (K-562 leukemia) | growth (MALME-3M melanoma) | growth (MDA-MB-231 breast) | growth (RXF 393 renal) | growth (SF-295 CNS) | growth (SF-539 CNS) | growth (UACC-257 melanoma) | growth (M14 melanoma) | growth (DU-145 prostate) | growth (SF-268 CNS) | growth (NCI-H522 lung) |
| --- | --- | --- | --- | --- | --- | --- | --- | --- | --- | --- | --- | --- | --- | --- | --- | --- | --- | --- | --- | --- |
| CO[C@@]12[C@@H]3NC3CN1C1=C(C(=O)C(N)=C(C)C1=O)[C@@H]2COC(N)=O (some centres undefined) | -3.61% (active) | -5.36% (active) | 14.4% | 19.2% | -18.9% (active) | 12.8% | -61% (active) | -3.82% (active) | -0.289% (active) | 28.7% | -12% (active) | 67.5% | 11.9% | 5.61% (active) | 11.8% | -11.7% (active) | 2.4% (active) |  |  |  |
| CCn1c(CN2CCN(Cc3ccccc3)CC2)nc2cc(NC(=O)c3cccs3)ccc21 | -39% (active) | -35.5% (active) | -69% (active) | -81.6% (active) | -69.9% (active) | -72.3% (active) | -72.9% (active) | -67.8% (active) | -91.3% (active) | -27.5% (active) | -72.8% (active) | -90.6% (active) | -92.4% (active) |  | -69.8% (active) | -80.1% (active) | -64.6% (active) | -57.7% (active) | -88.3% (active) |  |
| COc1cc2nccc(Oc3ccc(NC(=O)C4(C(=O)Nc5c(F)cc(F)cc5F)CC4)cc3)c2cc1Oc1ccc(N)cn1 | 53.6% | 37.7% | 74.8% | 67.7% | 65.4% | 2.04% (active) | 48% | 96.5% | 44.3% | 7.69% (active) | 59% | 65.9% | 65.8% | 30.6% | 21.2% | 53.8% |  | 80.7% | 55.5% |  |
| C=C(C)[C@@H]1CC[C@]2(C)[C@H](CC=C3[C@@H]4C[C@](C)(C(=O)N5CCN(C)CC5)CC[C@]4(C)CC[C@]32C)[C@@]1(C)CCC#N | 72.5% | 69.6% | 85.1% | 63.1% |  | 32.7% | 55.3% | 71.5% | 45.2% | 23.4% | 77% | 85.9% | 84.9% | 95% | 70.2% | 51.4% | 66.6% | 88.3% | 72.5% | 79.8% |
| COc1cc(C)c2c(=O)c3c(oc2c1)C(=O)c1c(O)c(OC)cc(O)c1C3=O | -2.42% (active) | 30.7% | 14.2% | 25.7% |  | -32% (active) | 7.31% (active) | 20% | 109% | -23.8% (active) | -23.8% (active) | -0.877% (active) | 13.1% | 25.7% | 5.8% (active) | 54% | 19.3% | 26.8% | 21.5% | -48.3% (active) |
| C[C@]12CCc3nc(Nc4ccc(O)cc4)sc3C1=CC[C@@H]1[C@@H]2CC[C@]2(C)/C(=N/NC(N)=S)CC[C@@H]12 | 1.05% (active) | 55.4% | 4.16% (active) | -24.5% (active) |  | -19.3% (active) | -26.7% (active) | -73.6% (active) | -40.5% (active) | -2.83% (active) | -60.5% (active) | -40.4% (active) | -67.6% (active) | -8.62% (active) | 5.79% (active) | -9.35% (active) | -23.8% (active) | -62.4% (active) | -17% (active) | -55.2% (active) |
| COc1ccc(/C(=C\c2cc(OC)c(OC)c(OC)c2)C(=O)Nc2nc3ccc(Cl)cc3s2)cc1 | 94.4% | 83.2% | 82.5% | 94.9% |  | 86.8% | 81% | 91.3% | 108% |  | 93.8% | 90.9% | 109% |  | 100% | 92.1% | 105% | 93% | 71.1% | 74.9% |
| CC(=O)[C@H]1CC[C@H]2[C@@H]3CC[C@H]4CC=CC[C@]4(C)[C@H]3CC[C@]12C | 96.8% | 92.9% | 95.2% | 109% |  | 101% | 84% | 91.7% | 106% | 84.9% | 84% | 99.4% | 98.2% |  | 91.6% | 75.6% | 90.3% | 111% | 102% | 40% |
| Cc1cc(O)ccc1C1=NN(c2ccc(S(N)(=O)=O)cc2)C(=O)CC1 | 64.3% | 94.6% | 121% | 80.2% |  | 89.7% | 43.9% | 60.4% | 55.6% | 15.7% | 45.3% | 73.8% |  | 30.4% | 45.1% | 59.7% | 29.7% | 89.9% | 68.5% |  |
| COc1ccc(C2=CC(c3ccc(OC)cc3Br)N3C=CSC3=N2)cc1 (centres undefined) | 96.9% | 66.6% | 72.8% | 75.6% |  | 77.4% | 41.8% | 83.7% | 80.3% | 9.34% (active) | 89.9% | 75% | 84.6% |  | 77.5% | 80% | 25.2% | 66.2% | 77.1% | 67.9% |
| CC1=C(C(=O)Nc2ccc(F)cc2)C(c2ccc(C)cc2)C2=C(CC(C)(C)CC2=O)N1 (centres undefined) | 93.4% | 89.8% | 103% | 91.5% |  | 68.4% | 92.4% | 97.2% | 105% | 93.3% | 102% | 86.6% | 92.1% |  | 93.3% | 98.5% | 101% | 106% | 88% | 91.2% |
| CS(=O)(=O)Nc1cc(-c2cc3ncc(C#N)c(Nc4ccc(Oc5ccccc5)c(Cl)c4)c3s2)cnc1Cl | 56.6% | 64.3% | 26.9% | 54.8% |  | 45.6% | 55.2% |  | 66.9% | 51.5% | 74.5% | 45.3% | 15.9% | 38.4% | 57.8% | 68.2% | 50.1% | 48.1% | 52.8% | 32.4% |
| CN(C)c1ccc(Nc2c3ccccc3nc3ccccc23)cc1 | 16% | -38.3% (active) | 15.5% | 32.6% |  | -7.43% (active) | 14.2% | 9.08% (active) | -51.7% (active) | 8.82% (active) | -14% (active) | 43% | 21.6% | -7.58% (active) | 17.5% | 18.3% | 18.5% |  | 27.7% | 20.4% |
| COc1cc(/C=C2\C(=O)Nc3ccc(N(C)C)cc32)cc(OC)c1OC | 26.8% | 25.8% | 37.6% | 45.5% |  | 33.2% | -3.78% (active) | 28.4% | 28% | 21.8% | 37.2% | 24.3% | -45% (active) | 7.29% (active) | 10.3% | -11% (active) | -3.91% (active) |  |  | 23.8% |
| COC(=O)c1ccc(NC(N)=NCCC(C)(C)c2ccc(C(F)(F)F)cc2)nc1 | 17.5% | 37.4% | 74.5% | 63.7% |  | 39% | 54.2% | 56.9% | -71.2% (active) | 1.24% (active) | -30.9% (active) | 42.7% | 58.7% | 29.5% | 79.3% | 38.8% | -40% (active) |  |  | 39% |
| Cc1ccc(NC(=O)Cn2nncc2CN2C(=O)CSC2=O)cc1C | 96.8% | 90.7% | 103% | 98.5% |  | 112% | 102% | 108% | 106% | 106% | 99% | 111% | 103% | 103% | 101% | 102% | 105% | 106% | 98.5% |  |
| O=C1C2=C(C(=O)c3c(O)ccc(O)c31)N(c1ccc(N3CCOCC3)nc1)Cc1ccccc1O2 | -33.8% (active) | 0% (active) | -14.6% (active) | -13% (active) |  | -66.1% (active) | -23.2% (active) | -83.7% (active) | -67.5% (active) | -17.5% (active) | -91.6% (active) | -89.6% (active) | -92.1% (active) |  | -72.1% (active) | -92% (active) | -89.3% (active) | -98% (active) | -42.5% (active) | -47.3% (active) |
